In all, about 48,000 compounds went through this assay and about 13,000 (27%) showed an effect of 50% or more. Some of the results follow.

The subject of the test is Wolbachia pipientis. In words: Anti-Wolbachia Cell-Based Screen. It is filed as functional. Also noted: scale not given: in the data most compounds retested in dose-response had high values. The settings on record: 5 µM.
In the case of `CC1CCN(CCNC(=O)C2CCN(S(N)(=O)=O)CC2)CC1`, the “Percent Effect” value is given as -8.736%.
The result for `CN(Cc1cccc(C(F)(F)F)c1)Cc1nc(-c2cnccn2)no1` reads -14.23%; that for `Cc1ccccc1OC1CCN(CC(=O)Nc2cn(C)nc2C)CC1`, 143.3%.
In the case of `CCCc1c(C2CCOC(C)(C)C2)nc(N)c(C#N)c1-c1cnn(C)c1` (stereo not drawn) it was 105.7%; in that of `N#Cc1cccc(CN2C[C@H](NC(=O)C3CC3)[C@H]3OCCC[C@H]32)c1.O=C(O)C(F)(F)F`, 100.2%; in that of `COc1ccc(CN2CCO[C@H]3CN(C(=O)C4CC4)CC[C@H]3C2=O)cc1`, -3.017%.
The result for `CS(=O)(=O)N[C@H]1CN(C(=O)CCc2ccco2)C[C@@H]1C1CC1` reads -12.24%.
Consider `COCC1c2c(cnn2C)CCN1C(=O)c1cccn1C.O=C(O)C(F)(F)F` (stereo not drawn), for which the “Percent Effect” value came to 106%.
Consider `COCCCNc1c(-c2ccccc2)c(=O)c1=O`, for which the “Percent Effect” value was 111.1%.
With `CNS(=O)(=O)Cc1ccc(CNc2cncc(-n3cccn3)n2)cc1`, the “Percent Effect” value came to 3.239%.
As for `O=C(Cc1ccsc1)N1CCc2ccc(=O)n(CC3CC3)c2CC1`, the “Percent Effect” value amounted to -8.117%.
The result for `CC(=O)Nc1ccc2nc(-c3nccn3CC(C)(C)CO)ccc2c1` reads 3.908%; that for `CC(O)CN1CCC(CNCc2cccc(C(N)=O)c2)CC1` (stereo not drawn), 1.784%.
In the case of `COC(=O)C1CCN(c2cncc(-n3nc(C)cc3C)n2)CC1` it was -8.177%; in that of `c1cncc(-c2nnc(C3(c4ccc5c(c4)OCO5)CCOCC3)o2)c1`, 0.6275%.
With `O=c1[nH]cnc2c1CCN(S(=O)(=O)c1ccc(Cl)cc1)C2`, the “Percent Effect” value worked out at 81.06%.
On to `Cn1nnc2c1C(COCC1CC1)CN(C(=O)Cc1ccccn1)C2` (stereo not drawn), for which the “Percent Effect” value is given as 3.096%.
As to `O=C(c1ccoc1)N1CCCC1C1CCN(Cc2ccccc2)CC1` (stereo not drawn), the “Percent Effect” value stood at -51.53%.
In the case of `O=C(c1cccc(-c2ncc[nH]2)c1)N1CCC(N2CCCC(O)C2)CC1` (stereo not drawn), the “Percent Effect” value was -7.829%.
Take `Cc1ccc(-c2cn[nH]c2C2CCCN(c3cnccn3)C2)cc1` (stereo not drawn): the “Percent Effect” value is given as -26.5%.
As for `CNC(=O)C1(CCCc2ccncc2)CCN1.O=C(O)C(F)(F)F` (stereo not drawn), the “Percent Effect” value is reported as 127.6%.
For the compound `O=c1[nH]cnc2c1CCN(S(=O)(=O)c1cccc(OC(F)(F)F)c1)C2`, the “Percent Effect” value came to 122.9%.
Consider `CCOCC(O)CN1CCN(C(=O)c2ccsc2)CC1` (stereo not drawn), for which the “Percent Effect” value amounted to -6.282%.
As for `CN(Cc1cc2c(cc1OC(F)F)OCO2)Cc1nccn1C`, the “Percent Effect” value is on record as -0.8901%.
Regarding `CCOc1ccc(C2CC(=O)Nc3c2c(=O)nc2sccn32)cc1` (stereo not drawn), the “Percent Effect” value is listed as 17.16%.
With `CCN(C)C(C(=O)Nc1ccc2c(c1)CCC(=O)N2)c1ccccc1` (stereo not drawn), the “Percent Effect” value was 0.8734%.
`OCc1csc(N2CCN(Cc3cccc(F)c3)CC2)n1`: the “Percent Effect” value is -8.687%.
For the compound `CCCNC(=O)Cn1c(-n2nc(C)cc2C)nc(CCC)cc1=O`, the “Percent Effect” value amounted to 109.3%.
`NC(=O)CN1CCC(NC(=O)COc2ccc(Cl)c(Cl)c2)CC1`: the “Percent Effect” value is given as 99.17%.
For `CCN(CC)c1ccc2ccc(C(=O)N3CCCCO3)cn12.O=C(O)C(F)(F)F`, the “Percent Effect” value was -8.466%.
Turning to `Cc1ccc(CC(=O)N2CCCCC2c2nc(C)cs2)cn1` (stereo not drawn), the “Percent Effect” value was 2.602%.
Take `O=C(Cn1nnc(-c2ccc(F)cc2)n1)N1CCOCC(O)C1` (stereo not drawn): the “Percent Effect” value was -9.782%.
The result for `COCCCn1ccc(NC(=O)NCCc2cccnc2)n1` reads -2.122%.
As for `NC(=O)C1(CCCc2ccccn2)CCCN(Cc2ncc[nH]2)C1` (stereo not drawn), the “Percent Effect” value is 141.6%.
The result for `COc1cc(C(=O)NCC2(N(C)C)CCN(C)CC2)c2ccccc2n1` reads 126.6%; that for `c1coc(CN2CCC3(CC2)CC(N2CCCC2)CO3)c1` (stereo not drawn), -47.38%.
The result for `CC(C)C(=O)N1CCCC2(CCCN2CC2CCCC2)C1.O=C(O)C(F)(F)F` (stereo not drawn) reads 4.18%; that for `CNC(=O)C1CC(=O)N(c2cccc(F)c2)C1` (stereo not drawn), -1.566%; that for `COc1c(CNC(C)C(=O)NC2CCCC2)c(C(C)C)nn1C` (stereo not drawn), -36.61%.
As to `CC1(C(N)=O)CN(CC2CCC2)CCO1` (stereo not drawn), the “Percent Effect” value was determined as 100.1%.
Turning to `CCCNC(=O)c1cc(Br)c2c(c1)OCCO2`, the “Percent Effect” value is on record as -33.44%.
With `CN(Cc1ccco1)C(=O)CN1CCCC1Cn1cccn1` (stereo not drawn), the “Percent Effect” value is -1.962%.
In the case of `CC(C)C(=O)N1CCCc2c(cnn2-c2ccccc2)C1`, the “Percent Effect” value amounted to 142.7%.
As to `COCCn1ccc(NCc2sccc2C)n1`, the “Percent Effect” value is recorded as -10.57%.
Take `Cc1ccc(OCC2CCCN(c3nc(CO)cs3)C2)cc1` (stereo not drawn): the “Percent Effect” value turned out to be 87.49%.
In the case of `O=C(c1c[nH]nc1-c1cccc(F)c1)N1CCNC(c2ccccc2)C1` (stereo not drawn) it was 39.59%.
As for `Cc1ncc(CNC(=O)N(C)C2CCN(c3ccccc3)C2=O)s1` (stereo not drawn), the “Percent Effect” value is given as -4.731%.
As to `Cc1ccc(CN(C)C(=O)c2cc3c(c(S(N)(=O)=O)c2)CCC3)o1`, the “Percent Effect” value is -13.85%.
The result for `CC(=O)c1ccc(NC(=O)c2ccc3c(c2)C2(CCCCC2)CN3)cc1.O=C(O)C(F)(F)F` reads 13.81%; that for `CCOc1cccc(CNC(=O)NCC(O)c2cccc(F)c2)c1` (stereo not drawn), 5.413%; that for `O=C(NCCN1CCCCC1)c1nc2ccccc2c(=O)[nH]1`, 8.44%.
Take `CCN(CC)C(=O)Nc1cc2c(cc1SC)OCCO2`: the “Percent Effect” value is reported as 7.32%.
As to `CC1(Cc2ccc3c(c2)OCO3)CCCN(S(=O)(=O)N2CCCC2)C1` (stereo not drawn), the “Percent Effect” value is given as -20.92%.
Turning to `COc1ccc(CNC(=O)Nc2ccc(S(=O)(=O)C(F)F)cc2)cc1`, the “Percent Effect” value was 6.35%.
The result for `O=C(CCC1CCCCC1)NCc1nnc2ccccn12` reads -0.7171%; that for `Cc1nc(C2CCCN2Cc2cc(Cl)c3c(c2)OCCO3)no1` (stereo not drawn), -1.319%.
With `Cc1cnn(CC2CCCCN2C(=O)c2ccnc(N(C)C)c2)c1` (stereo not drawn), the “Percent Effect” value is reported as -6.114%.
For the compound `Cc1cc(C[C@@H]2CCC[C@H]2NCc2ccc(C(F)(F)F)cc2)on1.O=C(O)CC(O)(CC(=O)O)C(=O)O`, the “Percent Effect” value was 113.9%.

The values above are taken from ChEMBL document CHEMBL3988442, “University of Dundee, Small-Polar-MMV Screening Library” (2021).
